Laboratory results taken from PubChem BioAssay AID1159580 (chemical genetic matrix, 2015).
Values joined by “and” are separate entries in the source; they are usually repeats but may differ in a detail not shown here. Equal values may be shown once. Screen size: about 5,500 compounds; about 2,000 (36%) were called active. Not shown: some 18% with an inconclusive outcome. No stated cut-off is given here; in the data, active means normalized growth mostly below about 0.91 (no sharp cut-off); inconclusive means no clear call, values can overlap the other calls; inactive means mostly above about 0.92. Some of the results follow.

Assay: chemical genetic growth profiling, strain panel (AID 1159580);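 further: tested at 20 µM; growth read once vehicle control cultures reached saturation at 30 °C; 1 = growth at the plate median or of vehicle wells; lower values mean less growth of the strain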
Settings: S. cerevisiae deletion strains, growth OD

Measured: normalized growth

CCCCC(CC)CN=C(N)NC(N)=NCCCCCCN=C(N)NC(N)=NCC(CC)CCCC (stereo not drawn)
active: locus YAL021C, strain ccr4, active compounds read low 0.063 | locus YAL026C, strain drs2, active compounds read low 0.0642 | locus YAL030W, strain snc1, active compounds read low 0.0574 | locus YBL061C, strain skt5, active compounds read low 0.0589 | locus YBR009C, strain hhf1, active compounds read low 0.0622 | locus YBR021W, strain FUR4, active compounds read low 0.097 | locus YBR023C, strain chs3, active compounds read low 0.064 | locus YBR171W, strain sec66, active compounds read low 0.0773 | locus YBR229C, strain ROT2, active compounds read low 0.056 | locus YBR231C, strain swc5, active compounds read low 0.0612 | locus YBR279W, strain paf1, active compounds read low 0.0581 | locus YCL011C, strain gbp2, active compounds read low 0.0577 | locus YCL016C, strain dcc1, active compounds read low 0.0603 | locus YCL029C, strain bik1, active compounds read low 0.0601 | locus YCL069W, strain vba3, active compounds read low 0.0617 | locus YCR088W, strain abp1, active compounds read low 0.0627 | locus YDL005C, strain med2, active compounds read low 0.0747 | locus YDL035C, strain GPR1, active compounds read low 0.0524 | locus YDL040C, strain nat1, active compounds read low 0.0565 | locus YDL074C, strain BRE1, active compounds read low 0.0887 | locus YDL101C, strain DUN1, active compounds read low 0.0654 | locus YDL134C, strain PPH21, active compounds read low 0.0565 | locus YDL185W, strain tfp1, active compounds read low 0.0566 | locus YDL192W, strain arf1, active compounds read low 0.0604 | locus YDR001C, strain nth1, active compounds read low 0.061 | locus YDR069C, strain doa4, active compounds read low 0.0611 | locus YDR101C, strain arx1, active compounds read low 0.0576 | locus YDR137W, strain rgp1, active compounds read low 0.0839 | locus YDR159W, strain sac3, active compounds read low 0.086 | locus YDR162C, strain NBP2, active compounds read low 0.0531 | locus YDR195W, strain ref2 0.115 | locus YDR297W, strain sur2, active compounds read low 0.0561 | locus YDR318W, strain mcm21, active compounds read low 0.0605 | locus YDR334W, strain swr1, active compounds read low 0.0645 | locus YDR335W, strain msn5, active compounds read low 0.062 | locus YDR388W, active compounds read low 0.0558 | locus YDR392W, strain spt3, active compounds read low 0.0874 | locus YDR502C, strain sam2, active compounds read low 0.0583 | locus YEL003W, strain gim4, active compounds read low 0.054 | locus YEL037C, strain rad23, active compounds read low 0.0582 | locus YEL061C, strain CIN8 (second series), active compounds read low 0.06 | locus YEL061C, strain CIN8, active compounds read low 0.0537 | locus YER015W, strain faa2, active compounds read low 0.0615 | locus YER016W, strain bim1, active compounds read low 0.0587 | locus YER110C, active compounds read low 0.0718 | locus YER111C, strain swi4, active compounds read low 0.0729 | locus YER155C, strain BEM2 (second series), active compounds read low 0.09 | locus YER155C, strain BEM2, active compounds read low 0.0673 | locus YER167W, strain BCK2, active compounds read low 0.0573 | locus YFR010W, strain ubp6, active compounds read low 0.0674 | locus YGL078C, strain dbp3, active compounds read low 0.0573 | locus YGL086W, strain mad1, active compounds read low 0.0562 | locus YGL167C, strain pmr1, active compounds read low 0.071 | locus YGL173C, strain kem1, active compounds read low 0.0685 | locus YGL227W, strain vid30, active compounds read low 0.0653 | locus YGL240W, strain doc1, active compounds read low 0.0743 | locus YGL248W, strain PDE1, active compounds read low 0.0546 | locus YGL253W, strain hxk2, active compounds read low 0.0547 | locus YGR078C, strain PAC10, active compounds read low 0.0524 | locus YGR135W, strain pre9, active compounds read low 0.0595 | locus YGR252W, strain gcn5, active compounds read low 0.113 | locus YHR013C, strain ard1, active compounds read low 0.109 | locus YHR027C, strain rpn1, active compounds read low 0.0612 | locus YHR030C, strain SLT2, active compounds read low 0.0544 and 0.0908 | locus YHR079C, strain IRE1 (second series), active compounds read low 0.0569 | locus YHR079C, strain IRE1, active compounds read low 0.106 | locus YHR094C, strain hxt1, active compounds read low 0.0581 | locus YHR129C, strain ARP1, active compounds read low 0.0586 | locus YHR142W, strain chs7, active compounds read low 0.0728 | locus YHR200W, strain rpn10, active compounds read low 0.0601 | locus YIL066C, strain RNR3, active compounds read low 0.0539 | locus YIL073C, strain SPO22, active compounds read low 0.104 | locus YIL125W, strain kgd1, active compounds read low 0.0595 | locus YIR030C, strain dcg1, active compounds read low 0.0594 | locus YJL092W, strain hpr5, active compounds read low 0.0605 | locus YJL095W, strain BCK1 (second series), active compounds read low 0.0569 | locus YJL095W, strain BCK1, active compounds read low 0.0657 and 0.0991 | locus YJL115W, strain asf1, active compounds read low 0.0737 | locus YJL129C, strain trk1, active compounds read low 0.0818 | locus YJL134W, strain LCB3, active compounds read low 0.0522 | locus YJL154C, strain vps35, active compounds read low 0.0612 | locus YJL164C, strain tpk1, active compounds read low 0.06 | locus YJL166W, strain qcr8, active compounds read low 0.0603 | locus YJL168C, strain set2, active compounds read low 0.0617 | locus YJL187C, strain SWE1 (second series), active compounds read low 0.0584 | locus YJR043C, strain POL32, active compounds read low 0.0684 | locus YJR066W, strain TOR1, active compounds read low -0.00183 | locus YJR075W, strain HOC1, active compounds read low 0.0661
